This is a sample that favours compounds with a hit; in the whole collection about 7.4% have one here.
Rab9 prom act = Rab9 promoter activation; Huh7 Rab9 promoter-luciferase reporter, luminescence, 24 h; Potency, µM (titrated, usually from 9.22 µM), inactives show at the top dose activation, negative = inhibition, usual class: activators; hit rate 2.8% among 320,000; further: % of control where 0% means no effect; nearly all actives have a fitted effect of over 60% in size
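Cell-based reporter: Huh7 stable for Rab9 promoter-driven luciferase, plated in reduced-serum medium with 10% FBS at 1500 cells/well, compound-treated 24 h at 37 °C, luminescence read after 10 min reagent.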
SMN2 splice up = enhancers of SMN2 splice variant expression | HEK293 SMN2-luciferase splicing reporter, luminescence, 30-36 h | Potency, µM (highest dose often 46.1 µM), inactives show at the highest dose activity change, positive = activation, actives largely listed as activators | hit rate 2.8% among 210,000 | AID 1458; further: % of control where 0% means no effect; nearly all actives have a fitted effect of over 55% in size
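qHTS luciferase splicing reporter: luminescence rises when SMN2 exon 7 is included in transfected HEK293 cells. Compound exposure lasted 30-36 h at 37C, with 4.5 mM final sodium butyrate as control, followed by a ONE-Glo read.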
ELG1 genotox = inducers of genotoxicity in HEK293T ELG1-luciferase cells. HEK293T ELG1-luciferase reporter, luminescence, 16 h. hit rate 1.3% among 330,000. AID 504466. Potency, µM (doses to about 46 µM), for inactives: at the highest dose activity change, positive = activation, hits mostly activators; further: % of control where 0% means no effect; nearly all actives have a fitted effect of over 60% in size
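Quantitative HTS format in 1536-well plates. HEK293T ELG1-luciferase reporter cells receive test compound and are incubated 16 hr at 37 °C, 5% CO2; ONE-Glo added, 30 min room temperature, then luminescence read.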
NPC1 prom act = NPC1 promoter activation; Huh7 NPC1 promoter luciferase reporter, 24 h; AID 485313; hit rate 2.4% among 320,000; Potency, µM (titrated, usually from 9.22 µM), for inactives: at the top dose activation, actives largely listed as activators; further: % of control where 0% means no effect; nearly all actives have a fitted effect of over 60% in size
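Luminescence read-out of NPC1 promoter-driven luciferase in stably transfected Huh7 cells; compounds delivered in DMSO and left 24 h at 37C, 5% CO2, qHTS titration format.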
FLuc modulator = firefly luciferase modulation, counter-screen for miR-21 project; AID 588342; purified FLuc, Km substrates, luminescence inhibition; hit rate 6.9% among 360,000; Potency, µM (doses to about 57.5 µM), inactives show at the top dose activity change, negative = inhibition, usual class: inhibitors;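 further: plate controls were vehicle for no effect and reference inhibitor for full effect; nearly all actives have a fitted effect of over 55% in size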
Target sequence (P08659 whole entry, looked up): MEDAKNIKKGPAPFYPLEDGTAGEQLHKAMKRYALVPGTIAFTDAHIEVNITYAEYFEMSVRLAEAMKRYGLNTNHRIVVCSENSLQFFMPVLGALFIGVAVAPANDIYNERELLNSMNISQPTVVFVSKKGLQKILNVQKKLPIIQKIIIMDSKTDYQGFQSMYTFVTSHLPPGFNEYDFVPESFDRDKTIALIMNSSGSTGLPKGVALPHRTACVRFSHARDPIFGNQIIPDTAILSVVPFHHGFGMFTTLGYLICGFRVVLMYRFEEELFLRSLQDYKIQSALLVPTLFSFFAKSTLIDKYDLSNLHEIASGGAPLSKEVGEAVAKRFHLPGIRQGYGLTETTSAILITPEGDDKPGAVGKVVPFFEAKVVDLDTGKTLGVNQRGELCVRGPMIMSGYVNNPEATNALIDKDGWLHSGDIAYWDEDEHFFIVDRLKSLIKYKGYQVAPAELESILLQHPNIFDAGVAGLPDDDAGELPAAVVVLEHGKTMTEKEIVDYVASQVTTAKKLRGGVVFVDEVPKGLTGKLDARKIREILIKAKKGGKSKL
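Purified P. pyralis luciferase (10nM final) with 10uM D-luciferin and 10uM ATP (Km levels) in 50mM Tris acetate pH 7.5, 10mM Mg acetate, 0.01% Tween-20, 0.05% BSA; qHTS 6-point titration, ~60 µM downward; luminescence read.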
* = called active by the depositor; ? = inconclusive; · = no result shown; [ ] = dose if it differs, or a comment. The call rests on the fitted dose curve; in most records, active means well fitted curve in the direction sought with a large enough effect; inconclusive means small, poorly fitted or top-dose-only effect, or another doubt; inactive means no such curve, though single readings can be large; an effect the other way counts as inactive or inconclusive. Potency means the concentration at half of the fitted maximal effect.

SMILES | Rab9 prom act | SMN2 splice up | ELG1 genotox | NPC1 prom act | FLuc modulator
O=C(CN1C(=O)S/C(=C\c2ccccc2Cl)C1=O)NCCCn1ccnc1 | -1% | · | 2% | 1% | ?
COc1ccc(-c2cc(C(=O)Nc3ccc(C)cc3)no2)cc1 | · | -18% | · | · | 0%
O=S(=O)(Nc1cccc(S(=O)(=O)N2CCCCCC2)c1)c1ccccc1 | -2% | · | -2% | -1% | -13%
CC1CN(C(=O)/C(C#N)=C2\N=C(NC(=O)c3ccc(F)cc3)c3ccccc32)CC(C)O1 (stereo unspecified) | -3% | · | -6% | 1% | -2%
CC(C)(C)c1ccc(C(=O)N2CCCC2)s1 | 19% | · | ? | -7% | 15µM*
O=C(O)Cc1ccc(-c2ccccc2-c2ccccc2)cc1 | -4% | -22% | 9% | -2% | 2%
Nc1c(-c2ccccc2)cnn1-c1cccc(C(F)(F)F)c1 | 3.2µM* | 3.5µM* | 14% | ? | 17µM*
O=C(Nc1cccnc1)c1cc(-c2ccc(Br)cc2)nc2ccccc12 | 0% | · | 0% | 0% | 17µM*
O=C(COC(=O)c1ccc(Br)o1)Nc1ccc(Br)cc1 | 9% | · | 3% | 3% | -1%
CCc1cc(C(=O)NCc2ccccc2)no1 | · | 18% | · | · | -17%
Cc1cc(C(=O)N2CCN(Cc3ccc4c(c3)OCO4)CC2)cs1 | 0% | -26% | 1% | 2% | 0%
Nc1nc(Cc2ccccc2)nc(Cc2ccccc2)c1-c1ccccc1 | · | -6%[9.22 µM] | · | · | ·
CCOc1cc(Br)cc(C2NC(=O)c3c(sc4c3CCN(C)C4)N2)c1O (stereo unspecified) | · | 4% | · | · | ?
O=c1c(-c2cc(O)c(O)c(O)c2)coc2cc(O)c(O)c(O)c12 | · | -5% | · | · | ·
COc1cccc(CNC(=O)CSc2ncc(S(=O)(=O)c3ccc(Br)cc3)c(=O)[nH]2)c1 | · | -10% | · | · | ?
COc1ccc2c(c1)O[C@@H](c1cccc(C(F)(F)F)c1)[C@H](OC(=O)NCc1ccc3c(c1)OCO3)C2=O | · | -5% | · | · | ·
Cc1cccc(NC(=O)CSc2nnc(CNC(=O)c3ccco3)n2C)c1C | -4% | · | 0% | 1% | 3%
Cc1ccc(CNC(=O)c2cc3cc(Br)ccc3oc2=N)cc1 | -9% | · | 6% | -6% | 4%
COc1ccc(C(=O)NCCc2nnc3ccc(SCC(=O)Nc4cc(C)on4)nn23)cc1 | -1% | -11% | 3% | -1% | -1%
CC(C)(C)C(=O)Nc1ccc(-c2nc3ccccc3s2)cc1 | · | · | · | · | 0.015µM*
Cc1cc(C)nc(NC(=O)c2ccc3c(c2)OCO3)c1 | 17% | 7% | 14% | 18% | 17µM*
O=C(O)c1ccc(N=Nc2c(-c3ccccc3)[nH]oc2=O)cc1 | ? | · | 17% | ? | 11µM*
O=C(CSc1nnc(-c2ccccn2)o1)Nc1ccc(F)cc1 | ? | · | ? | 2µM* | 6%
CCCC(C)c1nnc(NC(=O)C2CC(=O)N(CCc3ccc(F)cc3)C2)s1 (stereo unspecified) | -4% | · | -9% | 0% | -13%
CSc1ccccc1NC(=O)c1cc(CC(C)C)on1 | ? | ? | 21µM* | ? | ?
SMILES | Rab9 prom act | SMN2 splice up | ELG1 genotox | NPC1 prom act | FLuc modulator
O=C(/C=C/c1ccc(Cl)cc1Cl)OCC(=O)N1CCCC1 | 12% | · | 4% | -4% | 15µM*
CC(=O)NS(=O)(=O)c1ccc(NC(=O)c2oc3c(Cl)cccc3c2C)cc1 | 2% | · | -1% | -1% | 13µM*
Cc1ccc(-c2cc(C(=O)Nc3c(C#N)cnn3C)no2)cc1 | 27% | ? | 13% | 15% | 6.7µM*
COc1cccc([C@@H]2Oc3ccc(OC)cc3C(=O)[C@H]2OC(=O)NS(=O)(=O)c2ccc(C)cc2)c1 | · | 11µM* | · | · | ·
O=C(NNC(=O)c1nn(-c2ccc(F)cc2)ccc1=O)c1ccc(Cl)cc1 | 9% | · | -4% | 3% | ?
CSc1cccc(NC(=O)N2CCc3ccc(NC(=O)c4ccccn4)cc3C2)c1 | 4µM* | · | -7% | 2.5µM* | 8.5µM*
O=C(NCCOc1ccccc1)O[C@@H]1C(=O)c2cc(Br)ccc2O[C@H]1c1ccc2c(c1)OCO2 | · | 7% | · | · | ·
O=C(Nc1nc(-c2ccccn2)cs1)c1ccc(Br)s1 | -3% | -96% | ? | -3% | 19µM*
COc1ccccc1C(=O)Nc1ccc2c(c1)CCCN2C(=O)c1ccccc1 | 4% | · | -2% | 1% | 9.5µM*
O=C(O)CCC(=O)Nc1ccccc1C(=O)NCc1ccccc1 | 0% | 9% | -1% | -1% | -1%
COc1ccc(C(=O)/C(=C/c2cccs2)c2nc3ccccc3o2)cc1 | 3.5µM* | -72% | ? | 4µM* | -12%
c1ccc2[nH]c(NN=C3CCCCCC3)nc2c1 | 3.5µM* | 11µM* | ? | 10% | 3.4µM*
Cc1cc(C)n2nc(SCc3nnc(SCc4ccccc4Cl)s3)nc2n1 | -4% | -56% | -1% | -3% | 17µM*
CCCCN1Cc2c(nc3cc(-c4ccco4)[nH]n3c2=O)C1=O | 12% | · | 0% | 3% | 17µM*
O=C(NC1CCCCC1)c1cc(-c2ccco2)on1 | 1.6µM* | · | ? | 2.5µM* | 6µM*
O=C(OCc1ccccc1)c1cccc(-c2nnc(-c3ccccc3)o2)c1 | ? | ? | ? | 1.6µM* | -19%
c1ccc(Nc2ncnc3[nH]ncc23)cc1 | -1% | · | -2% | 7% | -5%
CC(C)(C)C(=O)OCc1nc(-c2ccc(C(F)(F)F)cc2)cs1 | 0% | · | 4% | -4% | 15µM*
CC(=O)c1cccc(NC(=O)C(OC(=O)/C=C/c2ccc3c(c2)OCO3)c2ccccc2)c1 (stereo unspecified) | 1% | 0% | 27% | 7% | 13µM*
Cc1ccc2nc(-c3ccc(N4C(=O)CC(N5CCC(C(N)=O)CC5)C4=O)cc3)sc2c1 (stereo unspecified) | 1% | 11% | ? | 5% | 2.7µM*
Cc1ccc(OCC(=O)N2CCCc3ccccc32)cc1 | 13% | 2% | 2% | 10% | ?
Cc1ccccc1NC(=O)Nc1ccc2c(c1)CCC2 | 2.5µM* | · | ? | 2.8µM* | 2.4µM*
CN1c2ccccc2Oc2nnc(Cl)cc21 | 2% | -9% | 5% | -9% | 3%
COC(=O)Cn1nnc(-c2cccc(OC)c2)n1 | -4% | -11% | 0% | -6% | 27µM*
Cc1cc(CN2CCCCC2)c(O)c(CN2CCCCC2)c1 | · | -11%[9.22 µM] | · | · | ·
SMILES | Rab9 prom act | SMN2 splice up | ELG1 genotox | NPC1 prom act | FLuc modulator
O=C(Nc1nc2c(s1)COc1ccccc1-2)c1cccs1 | 10% | -18% | 0% | 16% | 13µM*
CCO[C@H]1OC(C(=O)Nc2ccccc2)=C[C@@H](c2ccc(C(F)(F)F)cc2)[C@@H]1CCCO | -4% | · | -4% | 0% | 2%
Cn1c(SCc2nc3ccccc3c(=O)[nH]2)nc2ccccc21 | 9% | 14% | 2% | 9% | -28%
C(=N\c1nc2ccccc2n1CCN1CCOCC1)/c1cccs1 | 0% | -4% | 0% | -5% | ?
CSc1nsc(N/N=C/c2ccccc2)c1C#N | 23% | 29% | -12% | 28% | ?
O=C(/C=C/Nc1ccc(F)c(F)c1)c1cccs1 | 2.5µM* | · | ? | 3.2µM* | 0.95µM*
O=C(O)/C=C/C(O)c1ccc(Cl)cc1 (stereo unspecified) | 4%[46.1 µM] | -8% | -4% | 4%[46.1 µM] | 27µM*

Assay outcomes from PubChem BioAssay.
